Molecules are shown by their SMILES. This is part of a sample that, as a whole, favours compounds with a hit. Of some 83,000 tested, about 20% had one in any assay.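 Assay: single dose, 48 h. Readout: percent growth (0 = no net growth; negative = cell death). Active: <10.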 A number with no mark means an inactive call. Active and inactive are the calls of the source.

What all share (test): NCI-60 one-dose screen, 48 h (100 = growth as untreated, 0 = no growth, -100 = all killed)
Common to all, as to settings: 10 µM

The subject of assay [1] is HT29 colon.
In assay [2] the test system is SNB-75 CNS.
For assay [3], the system named is SNB-19 CNS.
Assay [4] has as its system U251 CNS.
Assay [5] concerns PC-3 prostate.
The test system of assay [6] is UACC-62 melanoma.
The subject of assay [7] is LOX IMVI melanoma.
For assay [8], the system named is SK-MEL-28 melanoma.
The test system of assay [9] is SK-MEL-2 melanoma.
Assay [10] relates to SK-MEL-5 melanoma.

For the molecule `CCN(CC)CCC(=O)Nc1cccc2c1C(=O)c1c(c(O)c3ccccc3c1O)C2=O`, the growth in [1] was 57.5%; in [2], 38%; in assay [3] it was 77.3%; in assay [4], 64.6%; in [5] it was 45.4%; in [6], 79.6%. Moreover, the values for the growth in assay [7], in [8] and in [9] were 40.6%, 34% and 112%, respectively.

For `CC[C@H](C)C(=O)O[C@H]1CCC=C2C=C[C@H](C)C(CCC3C[C@@H](O)CC(=O)O3)[C@H]21` (stereo partly drawn), the growth was 92.3% in assay [1]; 32.2% in assay [2]; 16.8% in assay [4]; 31.1% in [5]; 60% in assay [10]; 29.6% in assay [6]. In addition, the growth was 11.6% in assay [7], 78.4% in [8] and 19.5% in assay [9].

With `O=C(Nc1nc2ccccc2s1)Nc1ccc([N+](=O)[O-])cc1Cl`, the growth in assay [1] was 55.8%; in [2], 16.8%; in assay [4], 32.6%; in [5], 52%; in assay [10], 98.5%; in [6], 67.1%. Moreover, the growth in assay [7] was 12.7%; in assay [8], 68.5%; in assay [9] it was 111%.

Take `Clc1ccc(-c2cn(-c3ccccc3)c(-c3ccccc3)n2)c(Cl)c1`: the growth in [1] is -100% (active); in [2], -83.3% (active); in [4] it was -100% (active); in assay [5] it was -98.3% (active); in assay [10], 68.1%; in assay [6], 37%. The growth in [7] is -76.3% (active); in assay [8], 6.05% (active).

In the case of `COc1ccc(-c2nc3ncccn3c2-c2nnc(-c3ccsc3C)o2)cc1`, the growth was 103% in assay [1]; 17.5% in assay [2]; 72.4% in assay [4]; 83.6% in assay [5]; 81% in assay [10]; 78.3% in [6]. The growth in assay [7] is 88.4%; in assay [8], 78.2%; in assay [9] it was 90.5%.

Turning to `O=C1N=NC2=C1c1c3ccccc3c(O)n1CC2`, the growth is 103% in assay [1]; 103% in assay [2]; 105% in assay [4]; 86.2% in assay [5]; 112% in [10]; 96.4% in assay [6]. Besides, the growth is 105% in assay [7], 108% in assay [8] and 110% in [9].

On to `O=C1/C(=C/c2ccc(Cl)cc2)SC(=Nc2ccc(Cl)cc2)N1Cc1nc2ccccc2[nH]1`, for which the growth was 97% in [1]; 27.1% in [2]; 75% in [3]; 76.2% in [4]; 81.3% in [10]; 64.6% in assay [6]. Besides, the growth in assay [7] was 78%; in [8], 92.6%; in assay [9], 88.4%.

In the case of `CCC1(C(C)C)NC(=O)NC1=O` (stereo not drawn), the growth in [1] is 106%; in [2] it was 100%; in [4] it was 98.2%; in assay [5], 98.5%; in assay [10], 104%; in [6] it was 94.6%. Also, the growth in assay [7] was 99.7%; in assay [9], 83.8%.

Regarding `Cc1ccc(Nc2cc(C)nc(NCCCNc3ccnc4cc(Cl)ccc34)n2)cc1`, the growth in assay [1] was -87.2% (active); in assay [2] it was -98.5% (active); in assay [3] it was -24.9% (active); in assay [4], -99.2% (active); in assay [6], -92.9% (active); in assay [7], -82.7% (active). In addition, the figures for the growth in [8] and in [9] were -100% (active) and -97% (active), respectively.

On to `Nc1c(C(=O)Nc2cccc3ccccc23)sc2nc3c(cc12)C(=O)CCC3`, for which the growth is 8.98% (active) in assay [1]; 20.7% in assay [2]; 15.2% in assay [4]; 22.6% in [5]; 12.2% in assay [10]; 43.2% in [6]. For the same molecule, the growth is 29.7% in [7], 42.8% in assay [8] and 35.5% in [9].

With `O=C(Nc1cccc(-n2cc(-c3ccncc3)c(-c3ccc(O)c(Cl)c3)n2)c1)c1cc(C(F)(F)F)cc(C(F)(F)F)c1`, the growth was 48.2% in assay [1]; 59.4% in assay [2]; 33.1% in [4]; 24.2% in assay [5]; 56.4% in assay [10]; 72.4% in [6]. Further, the results for the growth in assay [7] and in assay [8] were 37.1% and 70.8%, respectively.

Consider `CCOC(=O)C(=Cc1ccc(Br)cc1)C(=O)OCC`, for which the growth is -64% (active) in [1]; 12.7% in assay [2]; -46% (active) in assay [4]; -30.4% (active) in assay [5]; -72.6% (active) in [6]; -85.7% (active) in [7]. Further, the growth in assay [8] was -74.5% (active); in assay [9], -61.5% (active).

For `Cc1cn(C2CCCCO2)c(=O)nc1NO` (stereo not drawn), the growth in assay [1] was 110%; in assay [2], 99.3%; in assay [4], 112%; in assay [5], 104%; in [6], 104%; in [7], 110%. Moreover, the values for the growth in [8] and in assay [9] were 116% and 120%, respectively.

With `CN(C)CCOc1nc2ccccc2c2c1-c1ccc(Cl)cc1C2=O`, the growth was -33.8% (active) in assay [1]; -63.8% (active) in [2]; 0.224% (active) in [4]; 2.76% (active) in assay [5]; -91.6% (active) in assay [10]; -39.5% (active) in [6]. Besides, the results for the growth in [7], in [8] and in assay [9] were -37.1% (active), -49.9% (active) and -9.67% (active), respectively.

As to `N=C(N)c1ccc(-c2ccc(-c3ccco3)o2)cc1`, the growth is 5.15% (active) in assay [1]; 22.2% in assay [2]; 53.5% in assay [4]; 59.8% in assay [5]; 76% in assay [10]; 95.9% in [6]. The growth in assay [7] was 56.9%; in assay [8] it was 75.1%; in assay [9], 108%.

For the molecule `O=C1c2ccc3c4c(ccc(c24)C(=O)N1CCNCc1ccccc1)C(=O)N(CCNCc1ccccc1)C3=O`, the growth is -16.5% (active) in [1]; 105% in [2]; -46.3% (active) in assay [4]; 28.3% in assay [5]; -97.9% (active) in [10]; -31.6% (active) in [6]. Also, the growth was -47.9% (active) in [7], 6% (active) in [8] and 119% in [9].

For the origin of these results see PubChem BioAssay (NCI).
